In PubChem BioAssay (Tox21):
Active and inactive are the calls of the source. Where a call stands in place of a potency, no number is given. Calls come from the whole dose curve; as a rule, active = well fitted activation curve with a large enough effect in the repeat runs; inconclusive = weak or mixed curves; inactive = flat fitted curve, though single readings scatter.

experiment: A CellTox Green Cytotoxicity Assay to monitor cytotoxicity in HepG2 cells - 0 hour (AID 1224882); settings: CellTox Green fluorescence; series mostly up to 76.8 µM; note: nearly all actives have a fitted effect of over 35% in size
Excerpt: National Center for Advancing Translational Sciences [NCATS]
NIH Chemical Genomics Center [NCGC]
U.S. Environmental Protection Agency [EPA]
National Institutes of Environmental Health Sciences [NIEHS]
National Toxicology Program [NTP]
Cell-based models are critical for drug discovery. Determining the natural cytotoxic effects resulting from test compounds is an essential research activity. A CellTox Green Cytotoxicity Assay to monitor cytotoxicity in real time of continues cell culture during 40 hours of the compound treatment was used to screen Tox21 10K library compounds in HepG2 cells. CellTox Green Cytotoxicity Assay is a nonlytic, homogeneous, biofluorescent method to measure cytotoxicity in cell culture after experimental manipulation. The assay system uses a proprietary asymmetric cyanine dye that is excluded from viable cells but preferentially stains the dead cell's DNA. […] Viable cells produce no appreciable increases in fluorescence. Therefore, the fluorescence signal produced by the binding interaction with dead cell DNA is proportional to cytotoxicity.
The mixture of HepG2 cell suspension and reagents were dispensed at 600cells/6 ul/well in 1536-well tissue culture treated black solid bottom plates using a Multidrop dispenser. After the assay plates were incubated at a 37 C/5% CO2 incubator for 5 hours, 23 nL of compounds dissolved in DMSO, positive and negative controls was transferred to the assay plate by a pintool work station. The plates were incubated at 37 C for 40 hours. The fluorescence intensity were measured at 0h, 8h, 16h, 24h, 32h and 40h time points using ViewLux plate reader during compound treatment.
Potency is the fitted concentration of half-maximal effect.

SMILES	Potency
CC(C)(C)OO	inactive
C=CC(=O)N(C)C	inactive
CCN(CC)c1c([N+](=O)[O-])cc(C(F)(F)F)c(N)c1[N+](=O)[O-]	inactive
C[C@@H]1CC[C@@]2(OC1)O[C@H]1[C@@H](O)[C@H]3[C@@H]4CC[C@H]5C[C@@H](O[C@@H]6O[C@H](CO)[C@H](O[C@@H]7O[C@H](CO)[C@@H](O)[C@H](O[C@@H]8OC[C@@H](O)[C@H](O)[C@H]8O)[C@H]7O[C@@H]7O[C@H](CO)[C@@H](O)[C@H](O[C@@H]8O[C@H](CO)[C@@H](O)[C@H](O)[C@H]8O)[C@H]7O)[C@H](O)[C@H]6O)[C@H](O)C[C@]5(C)[C@H]4CC[C@]3(C)[C@H]1[C@@H]2C	inactive
BrCBr	inactive
CC(C)(C)C(O)C(Oc1ccc(-c2ccccc2)cc1)n1cncn1 (stereo not given)	inactive
CC(C)Oc1cccc(NC(=O)c2ccccc2C(F)(F)F)c1	49 µM (active)
CC(=O)c1ccc(-c2ccccc2)cc1	inactive
CCC(C)c1cc(C(C)(C)C)cc(-n2nc3ccccc3n2)c1O (stereo not given)	inactive
COc1ccc(/C(=C/C(=O)N2CCOCC2)c2ccc(Cl)cc2)cc1OC	inactive
C[C@]12CC[C@H]3[C@@H](CCC4=CC(=O)CC[C@@]43C)[C@@H]1CC[C@@H]2O	inactive
[Hg+2].[I-].[I-]	inactive
COc1cccc(C(=O)CCN[C@@H](C)[C@H](O)c2ccccc2)c1	inactive
CCOC(=O)CC(=O)CCl	inactive
CC(=O)[O-].CC(=O)[O-].[Hg+2]	inactive
Oc1ccc(C(=C(Cl)Cl)c2ccc(O)cc2)cc1	inactive
CC(C)OC(=O)C(O)(c1ccc(Cl)cc1)c1ccc(Cl)cc1	inactive
Oc1ccc2ccc3cccc4ccc1c2c34	inactive
COS(=O)(=O)c1ccc(C)cc1	inactive
BrC(Br)Br	inactive

SMILES	Potency
c1ccc2c(c1)OCC(C1=NCCN1)O2 (stereo not given)	inactive
CC1CCC(C(C)C)C(OC(=O)c2ccccc2N)C1 (stereo not given)	inactive
CC[C@H]1C[C@@H]2C[C@H]3c4[nH]c5ccc(OC)cc5c4CCN(C2)[C@@H]13	inactive
C[C@]12CC[C@H](O)C[C@H]1CC[C@@H]1[C@@H]2C[C@@H](O)[C@]2(C)[C@@H](C3=CC(=O)OC3)CC[C@]12O	inactive
CN(C)C(=S)S	inactive
CCCCCCCCCCCCCCCC[n+]1ccccc1	inactive
C[C@@H]1O[C@@H](O[C@H]2C[C@@H](O)[C@]3(CO)[C@H]4[C@H](O)C[C@]5(C)[C@@H](C6=CC(=O)OC6)CC[C@]5(O)[C@@H]4CC[C@]3(O)C2)[C@H](O)[C@H](O)[C@H]1O	inactive
Cc1cc(C(C)(C)c2cc(C)c(O)c(C)c2)cc(C)c1O	inactive
FC(Cl)(Cl)Cl	inactive
ClC1=C(Cl)C2(Cl)C3C(Cl)C=CC3C1(Cl)C2(Cl)Cl (stereo not given)	inactive
CCCCOCN(C(=O)CCl)c1c(CC)cccc1CC	inactive
CC1(c2ccc(Oc3ccccc3)cc2)OC(=O)N(Nc2ccccc2)C1=O (stereo not given)	inactive
CC(C)CC(C)Nc1ccc(Nc2ccccc2)cc1 (stereo not given)	inactive
CNC(C)Cc1ccc2c(c1)OCO2 (stereo not given)	inactive
COc1cccc2c1C(=O)c1c(O)c3c(c(O)c1C2=O)C[C@@](O)(C(=O)CO)CC3OC1CC(N2CCOC(OC)C2)C(O)C(C)O1 (stereo not given in full)	inactive
CCCSP(=O)(OCC)SCCC	inactive
Clc1ccc(-c2ccccc2)cc1	inactive
O=[N+]([O-])c1ccc(Oc2ccc(C(F)(F)F)cc2[N+](=O)[O-])cc1	inactive
CC(C)(c1ccc(O)c(-c2ccccc2)c1)c1ccc(O)c(-c2ccccc2)c1	inactive
CCOc1cc(C(C)(C)C)ccc1C1COC(c2c(F)cccc2F)=N1 (stereo not given)	inactive
